# According to PubChem BioAssay:
# Where “and” joins values, the source holds several entries; their conditions need not be identical. Identical values can stand only once. Calls of active or inactive are those of the source. Cut-off read from the data, not from the text of the source, unless noted: active = inhibition above about 80%; inactive = the rest.
# Legend:
# [1] = HTB85 osteosarcoma cell growth inhibition, synergistic combos for chromothripsis tumors, BGB or cisplatin IC20 combos (AID 1671453); conditions: HTB85 osteosarcoma cells, drug combinations, stronger effect = higher value;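 note: cells exposed for 96 hours before readout; 0% = vehicle DMSO and 100% = high DMSO killing control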
# [2] = CRL2098 osteosarcoma cell growth inhibition, synergistic combos for chromothripsis tumors, BGB or cisplatin IC20 combos (AID 1671454); conditions: CRL2098 osteosarcoma cells, drug combinations, stronger effect = higher value;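 note: cells exposed for 96 h before readout; 0% = vehicle DMSO and 100% = killing by high DMSO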
# [3] = HD-MB03 medulloblastoma cell growth inhibition, synergistic combos for chromothripsis tumors, BGB or cisplatin IC20 combos (AID 1671455; in the data active = inhibition above about 83%;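 note: 0% = vehicle DMSO and 100% = high DMSO as cytotoxic control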); conditions: HD-MB03 medulloblastoma cells, stronger effect = higher value
# [4] = UWB1.289 ovarian carcinoma cell growth inhibition, synergistic combos for chromothripsis tumors, BGB or cisplatin combos (AID 1671456); conditions: UWB1.289 ovarian carcinoma cells, stronger effect = higher value;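 note: cells exposed to compound for four days; 0% = vehicle DMSO and 100% = killing by high DMSO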
# [5] = LFS_MB_2R medulloblastoma cell growth inhibition, synergistic combos for chromothripsis tumors, cisplatin combos (AID 1671457); conditions: LFS_MB_2R medulloblastoma cells, stronger effect = higher value;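 note: cells exposed to compound for four days before readout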
# [6] = MDA-MB-436 breast carcinoma cell growth inhibition, synergistic combos for chromothripsis tumors, BGB or cisplatin combos (AID 1671458; call rule not given here;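 note: cells exposed for 96 hours; 0% = vehicle DMSO and 100% = killing by high DMSO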); conditions: MDA-MB-436 breast carcinoma growth inhibition, drug combinations, stronger effect = higher value
# [7] = UWB1.289_BRCA1 ovarian cancer growth, cell-based, BGB or cisplatin combinations (AID 1671459); conditions: UWB1.289 BRCA1 ovarian carcinoma, drug combinations, stronger effect = higher value
# [8] = human astrocyte viability loss, single and combined drugs, cytotoxicity control for chromothriptic childhood tumor combination screen, cell-based, BGB or cisplatin IC20 combos (AID 1671460); conditions: Human astrocytes, drug combinations, stronger effect = higher value;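 note: cells exposed to compounds for 96 hours before viability readout; 0% = vehicle and 100% = killing control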
# [9] = growth inhibition of BT084 medulloblastoma cells, cell-based, ICGC_MB145, cisplatin and BGB IC40 combos (AID 1671461); conditions: drug combinations, stronger effect = higher value;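 note: cells exposed to drugs for 96 hours; 0% = vehicle DMSO and 100% = high DMSO full killing control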
# [10] = growth inhibition of RCMB18 medulloblastoma cells, cell-based, cisplatin and BGB IC40 combos (AID 1671462); conditions: stronger effect = higher value;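 note: cells exposed to compound for four days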
# [11] = growth inhibition of CRL1545 osteosarcoma cells, cell-based, cisplatin and BGB IC20 combos (AID 1671464); conditions: stronger effect = higher value;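 note: cells exposed to compound for 96 hours before readout; 0% = vehicle DMSO and 100% = high DMSO killing control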
# [12] = hESC survival regulators, cell-based (AID 493140; call rule not given here;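 note: cells exposed to compounds for four days before counting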); conditions: human embryonic stem cell survival screen; stronger effect = higher value
# [13] = liver-stage malaria parasite growth inhibition, primary screen, cell-based, HepG2, luciferase luminescence, HepG2 viability (AID 624349; in the data active = parasite load remaining mostly below about 12%, no sharp cut-off; inactive = mostly above about 10%;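 note: 100% = mean of DMSO negative control wells on the same plate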); conditions: P. berghei liver stage in HepG2, luciferase luminescence, concentration not given here; parasite load remaining: stronger effect = lower value; viability: measured here: HepG2 viability without parasites
# [14] = sensitizers of A549 cells to miR-34 induction, primary screen, imaging, A549 dox-inducible miR-34, nuclei and caspase counts (AID 1347080;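 active = compounds whose cell count with miR-34 switched on is under 0.7 times the count with it off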); conditions: A549 miR-34 inducible, Hoechst nuclei count, 48 h
# [15] = survival rescue of mitochondrial mutant cells in low glucose, primary screen, MELAS cybrids, Rieske KO mouse fibroblasts, CellTiter-Glo (AID 1508586;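 active = mean z-score across replicates of 1.96 or higher in either the MELAS or the Rieske mutant cell line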;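 note: z relative to plate mean and SD of compound and empty wells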)
# [16] = measured here: combination with cisplatin, at 0.5 µM
smiles,measurement,setting,value
O=c1ccn(C2OC(CO)C(O)C2O)c(=O)[nH]1 (stereo not drawn),inhibition,[1]; at 0.5 µM,10.7% (inactive) and -20.8% (inactive)
same,inhibition,"[1]; measured here: with BGB IC20, at 0.5 µM",10.2% and -46.4%
same,inhibition,"[1]; measured here: with BGB IC20, at 5 µM",15% and -44.4%
same,inhibition,"[1]; measured here: with cisplatin IC20, at 0.5 µM",7.75% and -5.03%
same,inhibition,"[1]; measured here: with cisplatin IC20, at 5 µM",1.8% and -45.1%
same,inhibition,"[1]; single agent, at 5 µM",13% and -28.4%
same,inhibition,[2]; at 0.5 µM,9.28% (inactive) and -75.8% (inactive)
same,inhibition,"[2]; measured here: combination with BGB at IC20, at 0.5 µM",0.692% and -94%
same,inhibition,"[2]; measured here: combination with cisplatin at IC20, at 0.5 µM",13.9% and -68.3%
same,inhibition,[3]; at 0.5 µM,6.18% (inactive) and -13.5% (inactive)
same,inhibition,"[3]; measured here: combo with BGB at IC20, at 0.5 µM",2.23% and -12.6%
same,inhibition,"[3]; measured here: combo with cisplatin at IC20, at 0.5 µM",13.4% and -11.6%
same,inhibition,[4]; at 0.5 µM,16.3% (inactive) and -6.23% (inactive)
same,inhibition,"[4]; measured here: inhibition with BGB combination, at 0.05 µM",-2.12% and -33.8%
same,inhibition,"[4]; measured here: inhibition with cisplatin combination, at 0.05 µM",36.9% and -21.3%
same,inhibition,[5]; at 0.5 µM,6.19% (inactive) and -21.5% (inactive)
same,inhibition,[5]; [16],9.72% and -11.9%
same,inhibition,"[5]; measured here: combination with cisplatin, at 5 µM",14.1% and -81.5%
same,inhibition,[6]; at 0.5 µM,10.4% (inactive) and -39.6% (inactive)
same,inhibition,"[6]; measured here: BGB combination, at 0.5 µM",7.3% and -43.2%
same,inhibition,"[6]; measured here: BGB combination, at 5 µM",8.01% and -19.5%
same,inhibition,"[6]; measured here: cisplatin combination, at 0.5 µM",12.2% and -58.5%
same,inhibition,"[6]; measured here: cisplatin combination, at 5 µM",2.73% and -39.8%
same,inhibition,"[7]; BGB combination, concentration series, at 5 µM",8.48% and -29.5%
same,inhibition,[7]; at 0.5 µM,10.7% (inactive) and -14.6% (inactive)
same,inhibition,"[7]; cisplatin combination, concentration series, at 5 µM",-14.1% and -9.02%
same,inhibition,[8]; at 0.5 µM,8.08% (inactive) and -8.91% (inactive)
same,inhibition,"[8]; measured here: combo with BGB IC20, at 0.5 µM",10.4% and -14.8%
same,inhibition,"[8]; measured here: combo with cisplatin IC20, at 0.5 µM",12.5% and -5.12%
same,inhibition,[9]; at 0.5 µM,5.91% (inactive) and -28.7% (inactive)
same,inhibition,"[9]; cisplatin combination, at 0.5 µM",-2.3% and -6.58%
same,inhibition,"[9]; cisplatin combination, at 5 µM",-4.68% and -1.56%
same,inhibition,"[9]; measured here: BGB IC40 combination 0.05 uM, at 0.05 µM",39.8% and -13.1%
same,inhibition,"[9]; single agent, at 5 µM",-4.18% and -25.9%
same,inhibition,[10]; at 0.5 µM,11% (inactive) and -17.5% (inactive)
same,inhibition,"[10]; cisplatin combo, at 5 µM",10.7% and -4.43%
same,inhibition,"[10]; measured here: BGB IC40 combination, at 0.05 µM",15.8% and -34.3%
same,inhibition,[10]; [16],22.8% and -4.28%
same,inhibition,"[10]; single agent, at 5 µM",-1.69% and -19.5%
same,inhibition,[11]; at 0.5 µM,11.7% (inactive) and -2.83% (inactive)
same,inhibition,"[11]; measured here: with BGB IC20 combination, at 0.5 µM",-2.36% and -19.1%
same,inhibition,"[11]; measured here: with cisplatin IC20 combination, at 0.5 µM",17.5% and 3.15%
same,inhibition,"[11]; single agent, at 0.05 µM",32.6% and -48.2%
same,inhibition,"[11]; single agent, at 5 µM",-21.6% and -1.48%
C/C(=C(/CCO)SSCC1CCCO1)N(C=O)Cc1cnc(C)nc1N (stereo not drawn),survival,[12],5.83 (inactive)
same,parasite load remaining,[13],105% (inactive)
same,viability,[13],73.2%
same,fold change,"[14]; stronger effect = lower value, cell number ratio, induced over uninduced",0.933 (inactive)
same,fold change,[14]; measured here: relative caspase fold change +Dox/-Dox,0.561
same,cell count,"[14]; measured here: total cells with miR-34 induction, stronger effect = lower value",9240
same,cell count,[14]; measured here: total cells without miR-34 induction,9910
same,z-score,"[15]; MELAS cybrid survival, CellTiter-Glo 48 h, stronger effect = higher value",0.79 (inactive)
same,z-score,"[15]; Rieske KO mouse fibroblast survival, CellTiter-Glo 72 h",0.563
